Results as given in ChEMBL document CHEMBL1157539, “Thousands of chemical starting points for antimalarial lead identification” (Nature, 2010).

What follows are compounds tested on HepG2 (assay: GSK_TCMDC: Percent inhibition of human HepG2 cell line. Test compounds present at 10uM.).
Assay type: functional

| Structure (SMILES) | Inhibition [%] |
| --- | --- |
| Cc1cc(NC(=O)[C@H](CC2CCCCC2)Nc2ccc(C#N)c3ccccc23)ccc1F.O=C(O)C(F)(F)F | 21 |
| CNC(=O)COc1ccc(Nc2nnc(-c3ccc(C)c(S(=O)(=O)NCC4CCCO4)c3)c3ccccc23)cc1 (centres undefined) | 0 |
| OCCCCCCNc1ccnc2[nH]c3ccc(I)cc3c12 | 27 |
| CC(=O)Nc1ncc(C(=O)Nc2cccc(-c3ccc(-c4nc5cc(F)ccc5[nH]4)cc3)c2)s1 | 18 |
| Cl.N=C(N)Nc1ccc(NC(=O)Nc2ccc(NC(=N)N)cc2)cc1 | 0 |
| Cc1nc(C)c(-c2ccc(C(=O)c3ccc(Cl)cc3)cc2)c(O)c1Br | 10 |
| COC(=O)c1cccc(CNCc2cccc(-c3ccc(-c4nc5cccc(C)c5[nH]4)s3)c2)c1.O=C(O)C(F)(F)F | 0 |
| COc1cccc(C(=O)Nc2ccc(-c3nc4ccccc4[nH]3)cc2)c1 | 28 |
| N#Cc1ccnc(-c2ccc(CNC3CCN(CC4Cn5c(=O)ccc6ccc(F)c4c65)CC3)cc2)c1.O=C(O)C(F)(F)F (centres undefined) | 24 |
| CC(=O)Nc1ccc(CN2CCC(NC(=O)c3cc(-c4ccc(N(C)C)cc4)cs3)C2)cc1.O=C(O)C(F)(F)F (centres undefined) | 15 |
| COc1cc(C(=O)NC2CC(C)(C)N(C)C(C)(C)C2)ccc1-c1cc2cc(Cl)c(Cl)cc2[nH]1 | 65 |
| O=C(NCCc1ccccc1)N(Cc1cccc(-c2ccc(CNCCc3ccccc3)cc2)c1)C1CCN(Cc2ccccc2)CC1.O=C(O)C(F)(F)F | 94 |
| CC(=O)c1ccc(NC(=O)CSc2nc(-c3ccccc3Cl)ns2)cc1 | 0 |
| NC1CCN(Cc2ccc(-c3ccc(-c4nc5ccccc5[nH]4)cc3)cc2)C1.O=C(O)C(F)(F)F (centres undefined) | 34 |
| O=C(NCCN1CCOCC1)c1ccc(CNC(=O)c2ccc(O)c(-c3ccc(Cl)c(Cl)c3)c2)cc1 | 3 |
| CC(=O)N[C@H](C(=O)Nc1cccc(-c2ccc(-c3nc4cccc(C)c4[nH]3)s2)c1)C(C)C | 33 |
| O=c1cc(NCCC(CNCCc2ccccc2)NCc2cc(Br)cc(Br)c2)[nH]c2ccccc12 (centres undefined) | 3 |
| CCOc1ccc(C2CCN(CCCCNC(=O)c3ccc(NC(=O)c4ccc(Cl)cc4)cc3)CC2)c(Cl)c1 | 32 |
| CN(C)CCCOc1ccc(CN2CC[C@H](NC(=O)c3ccc(Cl)c(Cl)c3)C2)c2ccccc12.O=C(O)C(F)(F)F | 81 |
| Oc1ccccc1N1CCN(c2ccc(-c3nc4ccccc4[nH]3)cn2)CC1 | 0 |

| Structure (SMILES) | Inhibition [%] |
| --- | --- |
| Cc1ncccc1-c1cccc2c(NC(=O)Nc3ccc4nccc(N5CCN(C)CC5)c4c3)cccc12.Cl | 19 |
| CCOc1ccc(CCC(=O)O)cc1OCC | 60 |
| CCn1c(-c2nonc2N)nc2c(-c3cccc(NC(=O)Nc4ccc(C(F)(F)F)cc4)c3)ncc(OCCCN)c21.O=C(O)C(F)(F)F | 36 |
| CCCCCCn1c(Sc2ccc(C#N)c([N+](=O)[O-])c2)nnc1-c1ccc(OC)cc1 | 19 |
| Nc1ccnc(N2CCC(CCOc3cc(C(F)(F)F)nc4c(C(F)(F)F)cccc34)CC2)c1 | 35 |
| CCN(Cc1ccc(-c2ccc(C(F)(F)F)cc2)cc1)C(=O)Cn1c(SCc2cccc(F)c2F)cc(=O)c2cc(CN3CCCCC3)ccc21.Cl | 95 |
| COc1cccc(CC(=O)N2CCC(n3c(C)nc4ccc(C)cc43)CC2)c1 | 1 |
| C=C(C)C1CC=C(CN2CCCC(n3ccc4cc(NC(=O)c5ccco5)ccc43)CC2)CC1 (centres undefined) | 13 |
| CC(C)CNCc1ccc(-c2cccc(CN(C(=O)NCCc3ccccc3)C3CCN(Cc4ccccc4)CC3)c2)cc1.O=C(O)C(F)(F)F | 91 |
| Cc1nc(-c2ccc(-c3ccc(C(=O)Nc4ccc(-n5ccnc5)c(N5CCN(C)CC5)c4)cc3)c(C)c2)no1 | 34 |
| CCOC(=O)C1=C(C)N=c2sc(=Cc3cc(Cl)ccc3O)c(=O)n2C1c1ccc(OC)cc1 (centres undefined) | 0 |
| COc1ccc(NC(=O)NC2CCN(CCCCCNC(=O)/C=C/c3ccc(Cl)c(Cl)c3)C2)c(OC)c1 (centres undefined) | 24 |
| COc1ccc(Nc2nccc(N3CCC(NC(=O)Nc4cc(C)ccc4C)C3)n2)cc1 (centres undefined) | 10 |
| Cl.O=C(Nc1ccc(Cl)c(Cl)c1)N1CCc2cc3nccc(N4CCN5CCC[C@H]5C4)c3cc21 | 2 |
| CN1CCN=C1c1ccc(NC(=O)Nc2ccc(C3=NCCN3C)cc2)cc1.Cl | 7 |
| Cc1ccc(C)c(Sc2ccc(NC(=O)CN3CCN(C(=O)c4ccco4)CC3)cc2)c1 | 28 |
| C[C@@H](Oc1cc(-n2cnc3cc(SCCN4CCN(C)CC4)ccc32)sc1C(N)=O)c1ccccc1Cl | 46 |
| O=C(Cc1cccc(Cl)c1)Nc1ccc(N2CCC(NCc3ccc4ncccc4c3)CC2)cc1 | 10 |
| O=C(Cc1ccc(-n2cnnn2)cc1)N(Cc1cncn1Cc1cccc(C(F)(F)F)c1)CC1CC1 | 0 |
